# Casp1 inh: caspase-1 (human) inhibition, allosteric or competitive | P29466 | Caspase-1 enzyme, Ac-WEHD-AFC fluorogenic rate | Potency, µM (top dose mostly 57.5 µM), without a hit: at the highest dose activity change, negative = inhibition, usual class: inhibitors | hit rate 0.03% among 75,000;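 further: plate controls were vehicle for no effect and no substrate for full effect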
# TSHR ag: activates the human thyroid stimulating hormone receptor | HEK293-CNG-TSHR cells (CNG channel as cAMP sensor), membrane potential dye, cAMP | P16473 | Potency, µM (series often up to 57.1 µM), for the others: at the highest dose activation, most hits filed as activators | hit rate 0.48% among 73,000; active means well fitted activation curve with a large enough effect in the main read-out, with a control signal flat, not every such curve was filed as active; inconclusive means small, poorly fitted or top-dose-only effect, or a change in a side signal; inactive means no such curve, though single readings can be large or run the other way; % of control where 0% means no effect;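 further: the control signal comes from parental cells without the receptor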
#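 HEK 293 cells stably expressing TSHR and a modified CNG channel, with CNG-only parental cells as counterscreen, were preloaded 60 min at room temperature with membrane potential dye containing 100 uM RO 20-1724. Compound exposure was 30 min, and depolarization was read as fluorescence at 590 nm.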
# ERK AVP block: inhibitors of vasopressin-stimulated ERK signaling pathway; HEK293-V1b, vasopressin-stimulated pERK AlphaScreen; Potency, µM (series often up to 57.5 µM), inactives show at the top dose activity, negative = inhibition, actives largely listed as inhibitors; hit rate 0.99% among 72,000; further: on the % scale 0 is the no-effect control and ±100 the full control effect; nearly all actives have a fitted effect of over 55% in size
#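 qHTS, compounds titrated on V1b-expressing HEK293 cells. Preincubation 30 min at 37C, vasopressin 25 nM for 5 min, lysis 10 min, bead incubation 5 hr at room temperature.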
# ALOX15 inhib: 15-hLO (ALOX15) enzyme inhibition | P16050 | purified 15hLO-1, xylenol orange hydroperoxide absorbance | Potency, µM (top dose mostly 57.1 µM), for the others: at the highest dose activity change, negative = inhibition, most hits filed as inhibitors | hit rate 1.4% among 74,000; further: on the % scale 0 is the no-effect control and ±100 the full control effect; nearly all actives have a fitted effect of over 55% in size
#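 Purified human 15hLO-1 (40 nM final) in 25 mM Hepes pH 7.5, 0.01% Triton X-100 was preincubated with compound 15 min at room temperature, then reacted 6 min with 50 uM arachidonic acid; hydroperoxide detected by Fe-XO, 573/405 nm absorbance ratio.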
# Caspase-7 inhib: allosteric or competitive inhibitors of human caspase-7; recombinant caspase-7, Ac-DEVD-AFC fluorescence rate; Potency, µM (titrated, usually from 57.5 µM), for the others: at the top dose activity change, negative = inhibition, most hits filed as inhibitors; P55210; hit rate 0.02% among 75,000; active means well fitted inhibition curve with a large enough effect in the main read-out, with a control signal flat, not every such curve was filed as active; inconclusive means small, poorly fitted or top-dose-only effect, or a change in a side signal; further: % of control where 0% means no effect
# HEK293 cAMP cs: raises cAMP in parental HEK293 cells, TSHR agonist counter-screen. Potency, µM (doses to about 57.1 µM), for inactives: at the top dose activation, hits mostly activators. hit rate 2.5% among 73,000. parental HEK293 CNG cAMP sensor, membrane potential fluorescence; further: % of control where 0% means no effect; nearly all actives have a fitted effect of over 55% in size
#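 Parental HEK 293 cells stably expressing a cAMP-gated CNG channel were loaded with membrane potential dye containing 100 uM RO 20-1724 for 60 min. Compound added for 30 min; depolarization read as fluorescence intensity at 590 nm.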
# * marks the source's active call; other numbers are inactive results; ? = inconclusive; . = not tested or not shown; [ ] = another dose, or the depositor's remark. This is a sample that favours compounds with a hit; in the whole collection about 4.8% have one here. Unless noted, the call rests on the fitted dose curve; in most records, active means well fitted curve in the direction sought with a large enough effect; inconclusive means small, poorly fitted or top-dose-only effect, or another doubt; inactive means no such curve, though single readings can be large; an effect the other way counts as inactive or inconclusive. Potency means the concentration at half of the fitted maximal effect.
SMILES,Casp1 inh,TSHR ag,ERK AVP block,ALOX15 inhib,Caspase-7 inhib,HEK293 cAMP cs
O=C(c1cnn2c(C(F)(F)F)cc(-c3ccc4c(c3)OCO4)nc12)N1CCCCC1,-4.1%,?,-16.1%,-2.3%,-0.1%,20µM*
Oc1ccccc1-c1cc(-c2ccc3c(c2)OCCO3)n[nH]1,-1.6%,-0.5%,-6.6%,12.6µM*,-9.1%,-0.1%
COc1cccc(-c2nc(CS(=O)(=O)CC(=O)Nc3cccc(C)c3C)c(C)o2)c1,-2.4%,?,-6.3%,-6.4%,-1.9%,25.1µM*
CCN1c2ccccc2-c2nc3ccccc3n2C1c1cccnc1 (stereo not given),.,?,3.7%,-8.3%,?,31.6µM*
O=c1cnc2cnc(N3CCOCC3)nc2n1CCc1ccccc1,-4.5%,4.7%,-9.4%,-9.9%,-6.8%,3.5%
CN(C)c1ncnc2ccc(-c3ccccc3C#N)cc12,2.6%,5.1%,-10.8%,-0.9%,-1.2%,-13.3%
Cc1ccc(C(=O)N2CCN(c3ccccc3)CC2)cc1C,-8.5%,?,51.7%,-20.1%,-3.2%,25.1µM*
CCCn1c(-c2ccc(F)cc2)nc2c(NCC(C)(C)CN(C)C)nc(C)nc21,-7.2%,?,-9.4%,12.6µM*,-2.2%,25.1µM*
CCOC(=O)N1CCN(Cc2cc(=O)oc3ccc4ccccc4c23)CC1,-2.7%,?,-3.4%,-14.6%,-3.4%,25.1µM*
CC(C)[C@@H]1O[C@H](/C=C\c2ccccc2)OCC1(C)C,-3.4%[11.5 µM],5.0%[11.4 µM],0.8%[11.5 µM],-1.3%[11.4 µM],0.4%[11.5 µM],22.4%[11.4 µM]
CCCn1c(-c2ccc(F)cc2)nc2c(NC3CCN(Cc4ccccc4)CC3)nc(C)nc21,1.1%,?,2.2%,20µM*,-1.6%,?
CO/N=C(\C)CCN1CCc2nc(-c3ccccc3)c(-c3ccccc3)cc2C1,0.0%[11.5 µM],-2.9%[11.4 µM],25.0%[11.5 µM],1.3%[11.4 µM],-0.9%[11.5 µM],3.1%[11.4 µM]
O=C(O)C12CC3(C(=O)O)CC(C(=O)O)(CC(C(=O)O)(C1)C3=O)C2=O,0.8%[11.5 µM],-3.7%[11.4 µM],4.7%[11.5 µM],2.5%[11.4 µM],-0.5%[11.5 µM],-5.0%[11.4 µM]
CC(=O)Nc1ccc(NC(C)=O)s1,2.1%,-9.5%,1.6%,20µM*,0.3%,-0.8%
COc1cc2c(cc1OC)-c1cc(NC3CCCC3)nc(=O)n1CC2,-3.0%,.,?,-11.2%,-1.1%,2.2%
COC(=O)[C@@]1(Cc2ccc(OC)cc2)[C@H]2c3cc(C(=O)N4CCCC4)n(Cc4ccc(C)o4)c3C[C@H]2CN1C(=O)c1ccccc1,-2.5%,?,22.2%,.,-4.1%,3.16µM*
O=C(OCCCCN1C(=O)c2ccccc2C1=O)c1n[nH]c2ccccc12,-0.7%,6.1%,?,-2.0%,-7.6%,24.6%
CC(C)(CO)[C@H](O)C(=O)NCCCO,-2.5%[25.7 µM],0.7%[25.6 µM],1.4%[25.7 µM],1.1%[25.6 µM],1.7%[25.7 µM],0.4%[25.6 µM]
COc1ccc2c(c1)Cc1sc(NC(=O)c3cccs3)nc1-2,31.6µM*,7.9%,?,31.6µM*,?,-22.2%
O=C(NCc1ccco1)c1ccc2nc3sc4c(c3c(=O)n2c1)CCCC4,.,-1.3%,23.9%,31.6µM*,?,1.2%
COCCN(CCOC)C(=O)c1ccc(Cc2nc3ccccc3[nH]2)cc1,3.8%,0.9%,.,-29.8%,-2.4%,-7.5%
Cn1c(CSc2nc3ccc(Br)cc3[nH]2)nc2ccccc21,-4.9%,11.4%,20µM*,-5.1%,-6.0%,11.7%
CCCCC/C=C\C[C@H](O)/C=C\c1cccc(C[C@H](O)CCCCO)n1,1.7%,-3.7%,9.7%,20µM*,0.2%,11.4%
CC(C)NC(=O)N1CCC2(CC1)CCN(C(=O)c1ccco1)CC2,-2.9%,6.1%,3.9%,-4.6%,-2.2%,9.0%
N[C@@H]1CCN(O)C1=O,-2.2%,?,-2.3%,-6.5%[25.6 µM],1.1%,?
SMILES,Casp1 inh,TSHR ag,ERK AVP block,ALOX15 inhib,Caspase-7 inhib,HEK293 cAMP cs
Cc1cc(N2CCOCC2)nc2cc(O)ccc12,.,?,.,?,?,6.31µM*
CSc1nnc2c(n1)OC(c1cccn1C)N(C(C)=O)c1ccccc1-2 (stereo not given),0.2%,?,5.9%,-3.1%,0.8%,15.8µM*
CS(=O)(=O)N1CCC2(CC1)CN(C(=O)Nc1cccc(C#N)c1)C2,-2.2%,0.4%,-5.8%,-9.7%,-1.5%,2.4%
c1ccc(-c2oc3ncnc(NCCN4CCOCC4)c3c2-c2ccccc2)cc1,-2.7%,.,?,-16.4%,-4.2%,18.5%
CN(C)/N=N/c1nc[nH]c1C(N)=O,2.6%,?,9.8%,-3.6%,-2.2%,?
Cc1cnc(CNc2nc(-c3ccccc3Cl)nc3ccccc23)cn1,-3.5%,?,-4.2%,-2.5%,-3.7%,?
O=C(OCc1nnc(-c2ccc(Cl)cc2)o1)c1ccc(=O)n(Cc2ccccc2)n1,-2.8%,14.1%,-12.0%,20µM*,-10.4%,17.3%
N#Cc1ccc2ccn(CC(=O)NC3CCCCC3)c2c1,-1.5%,?,0.5%,-7.4%,-4.5%,15.8µM*
Cc1ccc(-c2nnc(N3CCN(C(=O)CN4C(=O)c5ccccc5C4=O)CC3)c3ccccc23)cc1,?,19.1%,-7.1%,?,-21.6%,14.5%
COc1ccc(NC(C)=O)cc1NC(=O)CSc1nnc(-c2ccccc2)n1N,1.3%,15.6%,-13.1%,-0.9%,-0.6%,-9.2%
C=CCNc1ncnc2c1[nH]c1ccccc12,-2.1%,27.3%,?,-4.7%,6.0%,20.2%
CC[C@H]1C2=C3C(CC[C@H]4C(OC)OC[C@](C)([C@@H]34)N(C(=O)OC(C)(C)C)C2)C(CO)C1CO (stereo not given in full),-1.3%,2.5%,-3.8%,.,-5.6%,3.2%
O=C1CSC(c2cn(-c3ccccc3)nc2-c2cccs2)N1CC1CCCO1 (stereo not given),2.1%,10µM*,-30.0%,-5.6%,-2.9%,9.9%
COC(=O)c1ccc(NS(=O)(=O)c2ccc3c(c2)oc(=O)n3C)cc1,-0.3%,?,.,3.0%,0.9%,1.26µM*
O=C(Nc1cn(-c2ccccc2)nc1-c1cccs1)c1ccco1,-2.3%,?,-21.0%,-8.0%,-6.6%,31.6µM*

# Screens from PubChem.
